Test systems include NCI-H23 lung; NCI-H226 lung; NCI-H322M lung; HOP-62 NSCLC; HOP-92 NSCLC; NCI-H522 lung; A549/ATCC NSCLC; 786-0 renal; COLO 205 colon; DU-145 prostate; K-562 leukemia; MALME-3M melanoma; MDA-MB-231 breast; RXF 393 renal; SF-268 CNS; SF-295 CNS; SF-539 CNS; UACC-257 melanoma; M14 melanoma; NCI-H460 lung.
Experiment in all cases: NCI-60 one-dose screen, 48 h (100 = growth as untreated, 0 = no growth, -100 = all killed)
Holding throughout (details): 10 µM unless noted

Molecules are shown by their SMILES. Compounds without any hit were thinned out: in the full panel of roughly 83,000, 20% have a hit.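 For each line, cells grew in 96-well plates with the test compound present at a single concentration for 48 hours.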 A number with no mark means an inactive call. The source made the active and inactive calls. Rule for the calls: active = growth percent below 10; inactive = the rest.

Turning to `CCCCCCN(CCCCCC)CCCNc1nccc2ccccc12`, the growth in the experiment with NCI-H23 lung was 12%; in the experiment with NCI-H226 lung, 42.9%; with NCI-H322M lung it was 28.7%; in the experiment with HOP-62 NSCLC, 64.3%; in the experiment on HOP-92 NSCLC, -14.6% (active); in the experiment on NCI-H522 lung, 4.1% (active). Also, the growth is 14.3% with A549/ATCC NSCLC; 5.89% (active) with 786-0 renal; -66% (active) in the experiment on COLO 205 colon; 26.5% in the experiment on DU-145 prostate; 0.764% (active) with K-562 leukemia; -58.6% (active) with MALME-3M melanoma. Further, the growth in the experiment on MDA-MB-231 breast is 1.89% (active); in the experiment with RXF 393 renal it was 29.5%; in the experiment with SF-268 CNS, 33.2%; in the experiment with SF-295 CNS it was -50.8% (active); with SF-539 CNS it was -23.2% (active); with UACC-257 melanoma, 41.7%. In the experiment with M14 melanoma, the growth was -41.3% (active).

As to `c1ccc(C2NCCNC2c2ccccc2)cc1` (stereo not given), the growth is 103% with NCI-H23 lung; 99.5% in the experiment with NCI-H226 lung; 100% in the experiment with NCI-H322M lung; 98.7% in the experiment on HOP-62 NSCLC; 109% with NCI-H460 lung; 98.1% with A549/ATCC NSCLC. In addition, the growth in the experiment on 786-0 renal was 107%; in the experiment with COLO 205 colon, 103%; with DU-145 prostate it was 104%; with K-562 leukemia, 105%; in the experiment on MALME-3M melanoma it was 111%; in the experiment on MDA-MB-231 breast, 98.4%. Further, the growth in the experiment on RXF 393 renal was 120%; in the experiment on SF-268 CNS, 101%; with SF-295 CNS it was 104%; in the experiment with SF-539 CNS, 98.7%; with UACC-257 melanoma, 99.6%; in the experiment with M14 melanoma, 102%.

On to `CCCCC(CCc1ccc([N+](=O)[O-])cc1)(C(C)=O)C(=O)OCC` (stereo not given), for which the growth is 95.7% with NCI-H23 lung; 89.7% with NCI-H226 lung; 108% with NCI-H322M lung; 102% in the experiment on HOP-62 NSCLC; 105% in the experiment on NCI-H460 lung; 104% in the experiment with NCI-H522 lung. The growth is 100% in the experiment on A549/ATCC NSCLC; 98.2% in the experiment on 786-0 renal; 111% with COLO 205 colon; 102% in the experiment on DU-145 prostate; 99.7% in the experiment on K-562 leukemia; 98.2% in the experiment on MDA-MB-231 breast. The growth was 85.8% in the experiment on RXF 393 renal; 95.9% in the experiment with SF-268 CNS; 99.2% with SF-295 CNS; 94.7% in the experiment on SF-539 CNS; 99.1% in the experiment on UACC-257 melanoma; 96.7% with M14 melanoma.

For the compound `Cc1cc(C)c([I+]c2c(C)cc(C)cc2C)c(C)c1`, the growth in the experiment on NCI-H23 lung was -29.1% (active); in the experiment with NCI-H226 lung, -1.55% (active); with NCI-H322M lung it was 46.5%; with HOP-62 NSCLC it was -78.3% (active); with NCI-H460 lung, 1.11% (active); in the experiment on NCI-H522 lung, -66.8% (active). Moreover, the growth with A549/ATCC NSCLC was 6.93% (active); in the experiment on 786-0 renal, -89.6% (active); with COLO 205 colon, -94.4% (active); with DU-145 prostate, 14.8%; in the experiment with MALME-3M melanoma, -51.6% (active); in the experiment with MDA-MB-231 breast, -55.1% (active). Further, the growth in the experiment with RXF 393 renal is -36.7% (active); in the experiment with SF-268 CNS, -66.9% (active); in the experiment on SF-295 CNS, -33.7% (active); in the experiment on SF-539 CNS it was -74.7% (active); with UACC-257 melanoma it was -49.6% (active); in the experiment on M14 melanoma, -77.6% (active).

Take `N#CC(I)CS(=O)(=O)c1ccccc1` (stereo not given): the growth in the experiment with NCI-H23 lung is 101%; in the experiment with NCI-H226 lung, 105%; in the experiment on NCI-H322M lung, 124%; with HOP-62 NSCLC it was 98.6%; with HOP-92 NSCLC, 94.5%; in the experiment on NCI-H522 lung it was -80.6% (active). Moreover, the growth in the experiment on A549/ATCC NSCLC was 93.3%; in the experiment with 786-0 renal, 107%; in the experiment on COLO 205 colon, -27.5% (active); in the experiment with DU-145 prostate, 100%; with K-562 leukemia it was 80.6%; in the experiment with MALME-3M melanoma, -22.4% (active). For the same compound, the growth was 98.3% with MDA-MB-231 breast; 81.8% with RXF 393 renal; 86.8% in the experiment with SF-268 CNS; 115% with SF-295 CNS; 95.6% in the experiment with SF-539 CNS; 73.1% in the experiment on UACC-257 melanoma.

With `CCCCCCCCCCCC(=O)OC(C)C(=O)NCCCC` (stereo not given), the growth was 97.3% in the experiment with NCI-H23 lung; 86% in the experiment on NCI-H226 lung; 91.7% in the experiment on NCI-H322M lung; 94% in the experiment with HOP-62 NSCLC; 98.1% in the experiment with HOP-92 NSCLC; 104% with NCI-H522 lung. Also, the growth is 98.8% with A549/ATCC NSCLC; 101% in the experiment with 786-0 renal; 109% in the experiment on COLO 205 colon; 105% in the experiment with DU-145 prostate; 94.1% in the experiment on K-562 leukemia; 96.4% in the experiment on MALME-3M melanoma. In addition, the growth was 113% in the experiment on MDA-MB-231 breast; 107% in the experiment with RXF 393 renal; 101% in the experiment with SF-268 CNS; 102% in the experiment with SF-295 CNS; 108% in the experiment with SF-539 CNS; 96.4% with UACC-257 melanoma. For the same compound, the growth with M14 melanoma is 105%.

As for `O=C(c1ccccc1)N(CCCl)C(=O)N(CCCl)C(=O)c1ccccc1`, the growth in the experiment with NCI-H23 lung was 93.7%; in the experiment on NCI-H226 lung, 93.7%; in the experiment with NCI-H322M lung, 90.2%; in the experiment with HOP-62 NSCLC it was 91.5%; with HOP-92 NSCLC, 62.3%; in the experiment on NCI-H522 lung, 85.7%. Besides, the growth in the experiment on A549/ATCC NSCLC was 95.7%; in the experiment on 786-0 renal, 103%; in the experiment on COLO 205 colon it was 99.9%; in the experiment with DU-145 prostate, 109%; in the experiment on K-562 leukemia, 95.5%; in the experiment on MALME-3M melanoma, 95.2%. Also, the growth in the experiment on MDA-MB-231 breast was 82.1%; in the experiment on RXF 393 renal, 104%; with SF-268 CNS, 102%; in the experiment with SF-295 CNS, 81.6%; in the experiment with SF-539 CNS it was 94.7%; in the experiment with UACC-257 melanoma, 101%. Further, in the experiment on M14 melanoma, the growth is 101%.

`Cc1nc(Sc2nc3ccc([N+](=O)[O-])cc3s2)sc1C`: the growth was -3.96% (active) in the experiment with NCI-H23 lung; 2.43% (active) in the experiment on NCI-H226 lung; 89.2% in the experiment on NCI-H322M lung; 72.2% in the experiment on HOP-62 NSCLC; 1.28% (active) in the experiment with HOP-92 NSCLC; -48.1% (active) in the experiment on NCI-H522 lung. For the same compound, the growth is 55.9% with A549/ATCC NSCLC; 19.6% in the experiment on 786-0 renal; 27.1% in the experiment on COLO 205 colon; 31.1% in the experiment with DU-145 prostate; 3.13% (active) in the experiment with K-562 leukemia; -14.3% (active) in the experiment with MALME-3M melanoma. The growth was -15.6% (active) with MDA-MB-231 breast; -2.1% (active) with RXF 393 renal; 18.7% in the experiment on SF-268 CNS; 82.1% with SF-295 CNS; 36.8% in the experiment with UACC-257 melanoma; 11.5% in the experiment with M14 melanoma.

As to `O=[N+]([O-])c1ccc2c(c1)Cc1ccccc1-2`, the growth was 99.9% with NCI-H23 lung; 108% with NCI-H226 lung; 106% in the experiment on NCI-H322M lung; 94.8% with HOP-62 NSCLC; 99.9% with NCI-H460 lung; 94.8% with A549/ATCC NSCLC. For the same compound, the growth in the experiment on 786-0 renal is 91%; in the experiment on COLO 205 colon, 116%; with DU-145 prostate, 97.7%; in the experiment on K-562 leukemia it was 94.5%; with MALME-3M melanoma it was 95.7%; in the experiment with MDA-MB-231 breast, 102%. The growth was 109% with RXF 393 renal; 95.9% in the experiment with SF-268 CNS; 100% in the experiment on SF-295 CNS; 100% with SF-539 CNS; 97.2% in the experiment with UACC-257 melanoma; 106% in the experiment on M14 melanoma.

Values taken from PubChem BioAssay (NCI).
